From publication PMC8384837, “Expanding the binding specificity for RNA recognition by a PUF domain”

Target: PUM1 PUF domain R4-RHG (Homo sapiens, UniProt Q14671 828-1176, N971R;Q975G)
Assay: yeast three-hybrid, YBZ-1, SC-Leu-His + 0.5 mM 3-AT, 4 days
Details: tags: N-Gal4 AD-HA kept; label: inside an RPR1-promoter hybrid RNA with tandem MS2 sites; ssRNA
Summary of the method: (§1)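 The interaction score is the log change in variant frequency from input to selection. Scores were computed in log2 with a pseudocount of 1 for absent variants, using Illumina sequencing of PCR-amplified repeat regions. The input came from four days on SC-Leu and the selection from four days on SC-Leu-His + 0.5 mM 3-AT. The cells were strain YBZ-1 (LexA–MS2 coat fusion, HIS3 reporter) co-expressing Pumilio-1 PUF domain libraries and matching RNA elements from a centromeric plasmid.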

Sequence	binding signal
GGCUAGAACUAGUGGAUCCCCCGGCGCCCGGCGGCUCGAGCCCGGGUAAGUGUAUAUAGUCUGCAUGCCGCCGGGCGCCAUGCCUGCAGGUCGACUCUAGAAAACAUG	4.05 log2 enrichment (interaction score)
GGCUAGAACUAGUGGAUCCCCCGGCGCCCGGCGGCUCGAGCCCGGGUAAGUGUAAAUAGUCUGCAUGCCGCCGGGCGCCAUGCCUGCAGGUCGACUCUAGAAAACAUG	2.69 log2 enrichment (interaction score)
GGCUAGAACUAGUGGAUCCCCCGGCGCCCGGCGGCUCGAGCCCGGGUAAGUGUACAUAGUCUGCAUGCCGCCGGGCGCCAUGCCUGCAGGUCGACUCUAGAAAACAUG	4.02 log2 enrichment (interaction score)

Target: PUM1 PUF domain R5-RRS (Homo sapiens, UniProt Q14671 828-1176, C1007R;Q1011S)
Assay: as above
Details: tags: N-Gal4 AD-HA kept; label: inside an RPR1-promoter hybrid RNA with tandem MS2 sites; ssRNA
Summary of the method: as §1

Chain of PUM1 PUF domain R5-RRS (Q14671 828-1176 C1007R/Q1011S): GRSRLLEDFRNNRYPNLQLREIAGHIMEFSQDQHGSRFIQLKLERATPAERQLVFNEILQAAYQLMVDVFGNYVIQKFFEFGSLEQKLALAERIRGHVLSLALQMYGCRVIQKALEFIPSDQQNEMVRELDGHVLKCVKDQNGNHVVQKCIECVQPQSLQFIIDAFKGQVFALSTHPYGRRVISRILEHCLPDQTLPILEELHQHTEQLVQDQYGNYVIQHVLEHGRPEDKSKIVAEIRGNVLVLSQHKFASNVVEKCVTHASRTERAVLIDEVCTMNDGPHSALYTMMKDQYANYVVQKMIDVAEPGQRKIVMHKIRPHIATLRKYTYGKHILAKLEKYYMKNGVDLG

Sequence	binding signal
GGCUAGAACUAGUGGAUCCCCCGGCGCCCGGCGGCUCGAGCCCGGGUAAGUGUUAAUAGUCUGCAUGCCGCCGGGCGCCAUGCCUGCAGGUCGACUCUAGAAAACAUG	4.6 log2 enrichment (interaction score)
GGCUAGAACUAGUGGAUCCCCCGGCGCCCGGCGGCUCGAGCCCGGGUAAGUGUAAAUAGUCUGCAUGCCGCCGGGCGCCAUGCCUGCAGGUCGACUCUAGAAAACAUG	2.42 log2 enrichment (interaction score)
GGCUAGAACUAGUGGAUCCCCCGGCGCCCGGCGGCUCGAGCCCGGGUAAGUGUGAAUAGUCUGCAUGCCGCCGGGCGCCAUGCCUGCAGGUCGACUCUAGAAAACAUG	1.53 log2 enrichment (interaction score)
GGCUAGAACUAGUGGAUCCCCCGGCGCCCGGCGGCUCGAGCCCGGGUAAGUGUCAAUAGUCUGCAUGCCGCCGGGCGCCAUGCCUGCAGGUCGACUCUAGAAAACAUG	4.44 log2 enrichment (interaction score)
